Out of some 420,000 compounds screened, about 64,000 (15%) were called active. Another 27% or so got no clear call; they are omitted. Calls come from the whole dose curve; as a rule, active = well fitted inhibition curve with a large enough effect; inconclusive = small, poorly fitted or top-dose-only effect; inactive = flat fitted curve, though single readings scatter. The list is a sample of the results. A call without a number means that no potency is given here.
Potency is the fitted concentration of half-maximal effect.

The nature of this assay: qHTS for Inhibitors of human tyrosyl-DNA phosphodiesterase 1 (TDP1): qHTS in cells in absence of CPT. Note: nearly all actives have a fitted effect of over 55% in size. The note with it: DT40 Tdp1-/- hTDP1 cells, no CPT, ATP luminescence, 48 h; activity change, negative = growth inhibition: at 46.2 µM (top of the series). The method, boiled down: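 Chicken DT40 Tdp1-/- cells stably complemented with human TDP1 were seeded at 400 cells/well with DMSO in place of 20 nM camptothecin. After compound pinning, cells grew at least 48 hr at 37 °C; viability read by CellTiter-Glo luminescence.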
(In general: In qHTS, concentration-response curves come from the screen itself.)
In the case of `CC(C)(C)NC(=O)CN(C(=O)c1csnn1)c1ccccc1-c1ccccc1`, the Potency entry was “inactive”.
As to `CCNC(=O)Cn1nc(C)n2c(cc3c(OC)cccc32)c1=O`, the Potency result was “inactive”.
Under `Cc1ccc(-c2nc3ccc(Cl)cn3c2Cc2ccccc2)cc1` stands 20.6 µM (active); under `COC(=O)c1cn(-c2ccccc2)nc1-c1cccnc1`, “inactive”.
In the case of `CCN(CC(=O)NCCc1ccccc1)S(=O)(=O)c1ccc(C)cc1`, the Potency entry was “inactive”.
Under `COc1ccc(-n2c(=O)c3ccccc3n(Cc3ccccc3Cl)c2=O)cc1` stands “inactive”; under `CCNC(=O)CSc1nc(-c2ccccc2)cs1`, “inactive”; under `O=C(CCl)Nc1cccc(CP(=O)(c2ccccc2)c2ccccc2)c1`, 2.59 µM (active).
As for `CC(C)CCOc1ccc(C(=O)C[N+]2(C)CCOCC2)cc1`, the Potency was 18.4 µM (active).
Under `O=C(COC(=O)Cc1ccc(Br)cc1)Nc1ccc(N2CCOCC2)cc1` stands “inactive”; under `COC(=O)c1sccc1NC(=O)c1ccc(Cl)cc1`, “inactive”; under `COc1cc(OC)c(-n2c(C)cc(C=O)c2C)cc1Cl`, “inactive”.
The result for `O=C(C[C@@H]1C/C=C\CCC(=O)OC[C@@H]2CCCN2C1=O)NCCO` reads “inactive”; that for `Cc1nc([N+](=O)[O-])c(NCCCO)n1Cc1ccccc1`, “inactive”; that for `CCCNC(=O)C(=O)Nc1cc2c3c(c1)CCC(=O)N3CCC2`, “inactive”.
The result for `COc1cc(Cl)cc(C2NC(=O)NC(C)=C2C(=O)NCc2ccccc2)c1O` (centres undefined) reads “inactive”; that for `CCCCNC(=O)OCCSCCS(=O)(=O)c1ccc(Cl)cc1`, “inactive”; that for `CCCC(CCC(=O)OC)(C(=O)OCC)c1csc(N)n1` (centres undefined), “inactive”.
In the case of `COCCN(CCOC)S(=O)(=O)NC[C@H]1O[C@@H](n2cnc3c(N)ncnc32)[C@H](O)[C@@H]1O`, the Potency entry was “inactive”.
As to `COc1ccc(C(=O)O/N=C(\N)c2ccccn2)cc1[N+](=O)[O-]`, the Potency entry was “inactive”.
The result for `O=S(=O)(Oc1ccccc1C(=S)N1CCOCC1)c1ccc(Cl)cc1` reads “inactive”; that for `CN(C)N1C(N)=C(C#N)C(c2ccc(Br)cc2)C2=C1CCCC2=O` (centres undefined), “inactive”.
`CS(=O)(=O)N(CC(=O)N1CCCCCC1)c1cccc(Cl)c1Cl`: the Potency entry is “inactive”.
Under `Cc1ccc(-n2c(SCC(=O)N3CCC(C(=O)O)CC3)nc3ccccc3c2=O)cc1C` stands “inactive”; under `C=C(Cl)COC(=O)C1C2C=CC(C2)C1C(=O)O` (centres undefined), “inactive”; under `O=C(O)C(CCc1ccccn1)c1ccccc1` (centres undefined), “inactive”.
With `O=C(CSc1ccc(Cl)cc1)NC1CC1`, the Potency result was “inactive”.
Consider `COc1ccccc1C(=O)OCC(=O)NCCNC(=O)COC(=O)c1ccccc1OC`, for which the Potency entry was “inactive”.
`CC1=NN(c2cccc(Cl)c2)C(=O)C12CC(C)=C(C)CS2` (centres undefined): the Potency result is “inactive”.
With `O=C(Nc1ccc(C(=O)O)c(O)c1)c1ccccc1`, the Potency entry is “inactive”.
In the case of `CN=C(NC#N)NCCSCc1nc[nH]c1C`, the Potency result is “inactive”.
As to `COc1ccc(C(C[N+](=O)[O-])n2nc(C)cc2C)cc1` (centres undefined), the Potency is 6.51 µM (active).
Under `COc1ccc(C(=O)Nc2c(N)nc(SCC(=O)Nc3ccc(C(C)=O)cc3)[nH]c2=O)cc1` stands “inactive”; under `Cc1ccc(-n2nnnc2CNC(=O)c2ccccc2C)cc1C`, “inactive”; under `CSc1ccccc1OCc1cc(C(=O)N2C[C@H]3CC[C@H]2C3)no1`, “inactive”.
The result for `O=C(NCCC1=CCCCC1)c1ccc2c(c1)N(Cc1ccccc1F)C(=O)c1ccccc1S2(=O)=O` reads 16.4 µM (active); that for `Cn1ccnc1SCC(=O)Nc1ccc2c(c1)OCCO2`, “inactive”; that for `COc1ccc(OC)c(CN2C(=O)CCC2(C)C(=O)NC2CCCCCC2)c1` (centres undefined), “inactive”.
Regarding `C/C=C(\C)C(=O)N1CC2(CC(c3cccc(NC(=O)CCCCC)c3)=NO2)C[C@@H]1C(N)=O` (some centres undefined), the Potency entry is “inactive”.
Under `CCCc1nc2c(c(=O)c3ccccc3n2C)c(=O)n1C1CCCCCC1` stands 16.4 µM (active).
For the compound `COCCCNC(=O)c1c(F)c(F)c(F)c(F)c1F`, the Potency entry is “inactive”.
In the case of `CC1CN(S(=O)(=O)c2ccc(C(=O)NN3CCN(C)CC3)cc2)CC(C)O1` (centres undefined), the Potency result was “inactive”.
Under `O=C1COc2ccc(C(=O)COC(=O)c3cccnc3Cl)cc2N1` stands “inactive”; under `N#CCC(=O)NC(=O)NCC1CC1`, “inactive”; under `CN(C)c1ccc(-c2nnc(-c3cccnc3)o2)cc1`, “inactive”.
Consider `CCCCN1CC(C)(C)[C@H](CC(=O)Nc2ccc(Br)cc2)C1=O`, for which the Potency was 16.4 µM (active).
As to `Cc1ccc(CNC(=O)CCNC(=O)Cn2ccc3ccccc3c2=O)cc1`, the Potency entry was “inactive”.
On to `CSc1nsc(NC(=O)Nc2ccccc2)n1`, for which the Potency is 20.6 µM (active).
The result for `Cc1ccc(Cl)cc1NC(=O)CCC(=O)N1CC(C)Sc2ccccc21` (centres undefined) reads 18.4 µM (active); that for `Cc1ccc(NC(=S)NC2CCCC2)cc1`, “inactive”.
The result for `Cc1ccc(OC(=O)c2cncc(Br)c2)c(C)c1` reads “inactive”; that for `COc1cc(C(=O)N/C(=C\c2cn(C)c3ccccc23)C(=O)N2CCOCC2)cc(OC)c1OC`, “inactive”; that for `Cc1cn(C2OC[C@@H](O)[C@@H]2CO)c(=O)[nH]c1=O` (some centres undefined), “inactive”.
Consider `O=C(NCc1nnc(SCC(=O)N2CCC(Cc3ccccc3)CC2)o1)c1ccco1`, for which the Potency result was “inactive”.
As to `CN(C)S(=O)(=O)c1ccc(N2CCCC2)c(C(=O)NCc2ccccc2)c1`, the Potency result was “inactive”.
Under `COc1ccc(C)cc1N(C)C(=O)c1c(C)oc2ncnc(N3CCOCC3)c12` stands “inactive”.
With `O=C(Cc1ccc(Br)cc1)NCCN1CCOCC1`, the Potency entry was “inactive”.
For the compound `SCc1nc2ccc(Cl)cc2[nH]1`, the Potency is 3.98 µM (active).
Regarding `O=C(c1ccco1)N1CCN(CCOc2ccccc2)CC1`, the Potency result was “inactive”.
For `COc1ccc(OC)c(NC(=O)C2(C)CCN2C(=O)Cc2ccccc2)c1` (centres undefined), the Potency result was “inactive”.
Regarding `CCOC(=O)c1oc2ccc(S(=O)(=O)n3nc(-c4ccccc4OC)cc3N)cc2c1C`, the Potency was 5.17 µM (active).
The result for `CC1=C(N2CCN(c3ncccn3)CC2)CCC1=O` reads “inactive”; that for `CCN(c1ccccc1)S(=O)(=O)c1cccc(C(=O)NCc2ccccc2CN2CCOCC2)c1`, 18.4 µM (active).
With `COc1ccc(C23NCCN2C(=O)c2ccccc23)cc1` (centres undefined), the Potency result was “inactive”.
Turning to `CC(C)C(=O)N1CC(=O)Nc2ccc(F)cc2C1c1ccc(F)cc1` (centres undefined), the Potency entry is “inactive”.
Under `CCOC(=O)C1=NNC2(c3ccc(Cl)cc3)C(=O)N(c3cc(C)cc(C)c3)C(=O)C12` (centres undefined) stands “inactive”; under `Cn1c(=O)n(C)c2cc(NS(=O)(=O)c3ccc(F)cc3)ccc21`, “inactive”.
Under `O=C(O)CCCn1c(=O)c2cccn2c2ccc(F)cc21` stands 7.31 µM (active); under `C[C@@H]1NC(=O)[C@@]2(C)[C@@H](c3ccccc3)[C@H]3COc4ccccc4[C@@H]3N2C1=O`, “inactive”; under `Cn1c(SCC(=O)N2CCOCC2)nnc1-c1ccc2ncccc2c1`, “inactive”.
For the compound `CCN(CC(=O)NCc1cccs1)C(=O)c1ccc(OC)c(S(=O)(=O)N2CCOCC2)c1`, the Potency entry was “inactive”.
Under `Cc1cc(C)c(S(=O)(=O)N2CCC(C(=O)OCc3c(C)noc3C)CC2)c(C)c1` stands “inactive”.
For the compound `Cc1ccc(CCNC(=O)CN2C(=O)CSc3ccc(S(=O)(=O)N4CCOCC4)cc32)cc1`, the Potency was 20.6 µM (active).
`O=C(COC(=O)CN1C(=O)C2CCCCC2C1=O)Nc1ccc(F)c(F)c1F` (centres undefined): the Potency result was “inactive”.
Regarding `CCN(CC(=O)Nc1c(F)cccc1F)C(=O)CN1c2cccc3cccc(c23)S1(=O)=O`, the Potency result is “inactive”.
Regarding `O=C(COc1cccc(Cl)c1)NCc1ccccc1`, the Potency result was “inactive”.
The result for `C=CCNc1scc(-c2ccccc2)[n+]1CC=C` reads “inactive”; that for `CN1CCN(c2ccc(NC(=O)c3ccc4c(c3)[nH]c(=O)n4Cc3ccc(F)cc3)cc2)CC1`, 29.1 µM (active); that for `COc1cc(OC)c(OC)cc1/C=N/Nc1ncnc2c1[nH]c1ccc(C)cc12`, “inactive”.
In the case of `CCOC(=O)N1CCN(CC(=O)Nc2cc(C)nn2-c2nc3ccccc3s2)CC1`, the Potency was 23.1 µM (active).
Under `CSCCC(NC(N)=O)C(=O)N(C)CC(=O)Nc1ccc(C)cc1` (centres undefined) stands “inactive”.
`COc1ccc(Cl)cc1S(=O)(=O)N1CCC(O)(c2ccc(Cl)cc2)CC1`: the Potency result was “inactive”.
Regarding `O=c1[nH]c2c(c(=O)n1-c1ccccc1)CCO2`, the Potency entry is “inactive”.
The result for `CCN(CC(=O)NCCc1ccccc1)S(=O)(=O)c1ccccc1` reads “inactive”; that for `CC[C@]1(O)CC2CN(CCc3c([nH]c4ccccc34)[C@@](C(=O)OC)(c3cc4c(cc3OC)N(C=O)[C@H]3[C@@](O)(C(=O)OC)[C@H](OC(C)=O)[C@]5(CC)C=CCN6CC[C@]43[C@@H]65)C2)C1` (some centres undefined), “inactive”; that for `O=C(/C=C/c1ccc([N+](=O)[O-])o1)NNC(=O)c1ccc(F)cc1`, 1.84 µM (active).
Under `CCc1ccccc1NC(=O)CSc1nnc([C@@H](NC(=O)OC(C)(C)C)C(C)CC)o1` (some centres undefined) stands “inactive”; under `CC(NC(=O)COC(=O)c1cc(=O)[nH]c2ccccc12)c1ccccc1` (centres undefined), “inactive”; under `C/C(=N\N)c1c(-c2ccccc2)c2cc(Br)ccc2[nH]c1=O`, “inactive”.
In the case of `CCC(=O)Nc1ccc2c(c1)nc(CCN1CCN(C)CC1)n2C`, the Potency result was “inactive”.
Consider `O=C1c2ccccc2S(=O)(=O)c2cc(N3CCN(c4ccccn4)CC3)ccc21`, for which the Potency result is “inactive”.
`Cc1cc(NC(=O)CSc2nc(C(C)C)nc3sc4c(c23)CCC(C)C4)no1` (centres undefined): the Potency was 23.1 µM (active).
The result for `Cc1nnc(NC(=O)CCC(=O)N2CCC(C)CC2)s1` reads “inactive”; that for `Cc1cccc(C(=O)OC(C)CN2CCCC2)c1` (centres undefined), “inactive”.
The result for `Cn1cc(Cl)c(C(=O)NNC(=S)Nc2cccc(Cl)c2)n1` reads “inactive”.
Under `COc1ccc(S(=O)(=O)N2CCc3ccccc32)cc1C(=O)Nc1cc(S(C)(=O)=O)ccc1Cl` stands 4.61 µM (active).
For `COc1ccc(-c2ccc(Nc3ccc(S(=O)(=O)N4CCCC4)cc3)nn2)cc1OC`, the Potency was 18.4 µM (active).
The result for `CCCCn1nc(C(=O)N2CCc3ccccc32)c2ccccc2c1=O` reads 16.4 µM (active); that for `N#Cc1ccc(C(=O)OCC(=O)NC(=O)NC2CCCCC2)cc1`, “inactive”.
For `Cc1cc(C)cc(N(C(C)C(=O)Nc2c(C)n(C)n(-c3ccccc3)c2=O)S(C)(=O)=O)c1` (centres undefined), the Potency entry is “inactive”.
For the compound `CN(Cc1ccccc1)S(=O)(=O)c1nnc(NC(=O)c2ccccc2F)s1`, the Potency entry is “inactive”.
As to `O=C(NCCN1C(=O)C2C3C=CC(C3)C2C1=O)Nc1ccccn1` (centres undefined), the Potency entry is “inactive”.
Under `COc1ccc(-c2cn(-c3ccc(C)cc3)c(=O)n2CC(=O)Nc2ccc(OC)c(OC)c2)cc1` stands “inactive”.
Take `C#CCOCCOCCOCCNc1nc(N2CCOCC2)nc(N2CCN(C(=O)[C@H](Cc3ccc(O)cc3)n3cc(CCO)nn3)CC2)n1`: the Potency entry was “inactive”.
Under `CC(=O)Nc1cccc(-c2cc(NC=O)c3ncc(-c4ccc(F)c(Cl)c4)n3c2)c1` stands 16.4 µM (active); under `CN=C(c1ccccc1)c1c(C)cccc1C`, “inactive”.
The result for `CCOC(=O)c1ccc(NC(=O)CC2C(=O)N(c3ccccc3)C(=O)N2Cc2cccs2)cc1` (centres undefined) reads 20.6 µM (active).
The result for `Cc1cccc(OCCSc2nc3ccc(NC(=O)COc4ccccc4C)cc3s2)c1` reads “inactive”.
As for `O=C(CNS(=O)(=O)c1ccc(Br)s1)NCc1ccc2c(c1)OCO2`, the Potency entry is “inactive”.

The values above are taken from PubChem BioAssay AID686978 (National Center for Advancing Translational Sciences (NCATS), 2013).
